Test results: PubChem BioAssay
Potency and affinity values are given separately. The source made the active and inactive calls. Where a call stands in place of a potency, no number is given. The rule behind the calls is not given here.

molecular target: Plasmodium falciparum protein kinase 6 (PK6, PF3D7_1337100) (UniProt Q8IDW1); experiment: PfPK6 kinase inhibitors, biochemical, TCAMS library (AID 1159586); settings: recombinant PfPK6, Kinase-Glo ATP depletion luminescence
Sequence (Q8IDW1 1-305): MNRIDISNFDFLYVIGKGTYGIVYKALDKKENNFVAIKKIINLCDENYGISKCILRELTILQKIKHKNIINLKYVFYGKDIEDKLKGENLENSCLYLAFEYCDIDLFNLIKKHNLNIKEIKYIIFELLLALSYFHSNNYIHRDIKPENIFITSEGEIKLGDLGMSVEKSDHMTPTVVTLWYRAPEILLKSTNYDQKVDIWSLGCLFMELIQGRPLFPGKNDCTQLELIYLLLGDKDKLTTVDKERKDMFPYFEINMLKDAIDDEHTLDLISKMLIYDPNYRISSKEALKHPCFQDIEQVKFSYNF

| Compound | outcome |
| --- | --- |
| CS(=O)(=O)c1ccc(CCNCc2ccc(-c3ccc(CN(C(=O)C4CCCC4)C4CCN(Cc5ccccc5)CC4)cc3)nc2)cc1 | inactive |
| CNS(=O)(=O)CCNCc1ccc(-c2ccc3ncnc(Nc4ccc(OCc5ccccc5)cc4)c3c2)o1 | inactive |
| CC(C)c1ccc(NC(=O)c2ccc(C(=O)NCC3CCN(CC4CCCCC4)CC3)cc2)cc1 | inactive |
| CCCNCc1ccc(-c2ccc(CN(CCOC)C(=O)c3cscn3)cc2)nc1 | inactive |
| CCNc1cc(C(=O)N[C@@H](Cc2ccccc2)[C@H](O)CN[C@H](C)C(C)(C)C)cc(N2CCCCS2(=O)=O)c1 | inactive |
| O=C(Nc1ccc(C(=O)N2CCN(CCN3CCN(c4cccc(C(F)(F)F)c4)CC3)CC2)cc1)c1ccc(C(F)(F)F)cc1 | inactive |
| O=C(/C=C/c1ccc(Cl)c(Cl)c1)N1CCN(C(=O)Nc2ccc(C(F)(F)F)cc2)CC1 | inactive |
| Cc1[nH]c(C)c(-c2ccc(-c3ccc(F)cc3)nc2)c(=O)c1Br | inactive |
| Cc1nc(N)nc(N)c1OCCCOc1ccccc1Br | inactive |
| FC(F)(F)c1ccc2nc(-c3cccc(-c4ccc(CNCC5CCCO5)cc4)c3)[nH]c2c1 (centres undefined) | inactive |
| Cc1noc(C)c1-c1cccc(CNCc2ccc(-c3ccc(-c4nc5c(C)cccc5[nH]4)cc3)cc2)c1 | inactive |
| Cc1cc(C2CCN(CCCCNC(=O)c3ccc(-c4ccc(C(F)(F)F)cc4)cc3)CC2)c(C)cc1OCCO | inactive |
| COC(=O)c1cccc(CN(CCC(O)(C(F)(F)F)C(F)(F)F)C(=O)CC2CCCC2)c1 | inactive |
| Cc1[nH]c(C)c(-c2ccc(-c3ccccc3C(F)(F)F)nc2)c(=O)c1Br | inactive |
| CCNc1cc(C(=O)N[C@@H](Cc2ccccc2)[C@H](O)CNCc2cc(C#N)ccc2OC)cc(N2CCCC2=O)c1 | inactive |
| CO/C(=C\C=C\c1cc2cc(Cl)c(Cl)cc2[nH]1)C(=O)NCCCNC12CC3CC(CC(C3)C1)C2 | inactive |
| O=c1[nH]c2ccc(Nc3nccc(NCCc4ccccc4)n3)cc2[nH]1 | inactive |
| COc1ccc2nccc([C@@H](O)CN3CCC(NCc4ccc5c(c4)NC(=O)CO5)CC3)c2c1 | inactive |
| CCOC(=O)c1ccc(NC(=O)Nc2ccc(-c3ccc(-c4nc5ccc(C(F)(F)F)cc5[nH]4)cc3)cc2)cc1 | inactive |
| Cc1cccc2[nH]c(-c3ccc(-c4cccc(CN5CCCC5CN)c4)cc3)nc12 (centres undefined) | inactive |
| COc1ccc(NC(=O)/C=C/c2ccccc2Cl)cc1OCCN1CCC(N2CCCCC2)CC1 | inactive |
| COc1cc(C2=NN(S(=O)(=O)c3c(Cl)cc(Cl)cc3Cl)CCCC2)ccc1Cl | inactive |
| CC(C)NCc1ccc(-c2cccc(NC(=O)c3ccc(F)cc3)c2)cc1 | inactive |
| CCCc1ccc(C(=O)N2[C@@H](c3nccs3)[C@@H](C(N)=O)C[C@@]2(CC(C)C)C(=O)O)cc1 | inactive |
